Source: PubChem BioAssay (several laboratories)
MITF TRPM1 inh: inhibitors of MITF-driven TRPM1 promoter in melanoma cells | SK-MEL-5 TRPM1 promoter luciferase, 24 h | inhibition, % at 12.5 µM | 330,000 tested, 0.83% active;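 active = mean inhibition across replicates of 60% or more, whatever share of single replicates reaches that level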
HIF-2a inh: inhibitors of HIF-2a. AID 624352. 360,000 tested, 0.72% active. 786-0 RCC cells HIF-2a reporter, luciferase luminescence, overnight. inhibition, % at 18.8 µM;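 active = inhibition of the luminescence signal of 40% or more relative to plate controls, in a single-dose primary screen at 18.75 µM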
CHOP inhibitor: blocks CHOP induction under ER stress. inhibition, % at 10 µM. AID 2732. 220,000 tested, 3.8% active. CHO-K1 CHOP-promoter luciferase, tunicamycin-induced, 15-18 h;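 active = compounds that reduced the stress-induced luciferase reporter signal by more than about 70% of percent inhibition, limit read from the data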;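 note: 0% = tunicamycin plus vehicle and 100% = wells without tunicamycin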
Peg3 prom inh: reduces Peg3 promoter-driven luciferase expression in HeLa. HeLa PEG-Prom luciferase reporter, luminescence, overnight. inhibition, % at 20 µM. 360,000 tested, 1.7% active. AID 588405;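 active = inhibition of at least 50% at 20 µM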
KKLEB cytotox: CF airway cell cytotoxicity counter-screen; KKLEB CF airway cells viability, ATPlite luminescence, overnight; active compounds read low; cells stimulated with P. aeruginosa culture filtrate; activity change (cytotoxicity), % at 5 µM; 360,000 tested, 0.36% active;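 active = corrected activity change at or below -50% at 5 µM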
CF NFkB inh: cystic fibrosis NF-kB activation inhibition; KKLEB NF-kB-GFP reporter, PAF-induced, GFP fluorescence overnight; inhibition, % at 5 µM; 360,000 tested, 0.86% active; AID 588850;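 active = at least 50% inhibition at 5 µM, scaled per plate between neutral and stimulator controls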;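 note: PAF is a Pseudomonas aeruginosa culture filtrate used as stimulus; plate controls were PAF-stimulated DMSO wells for no effect and unstimulated DMSO wells for full effect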
Mdm2-MdmX confirm: confirmation of inhibitors of human Mdm2/MdmX interaction, set 2 | AID 504601 | 740 tested, 99% active | shares compounds with HIF-2a inh | SaOS-2 split-luciferase Mdm2/MdmX complementation, luminescence | inhibition, % at 8 µM;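 active = mean inhibition of the luminescence signal across two replicates at or above 26 percent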
HIF-2a conf: HIF-2a inhibition, single concentration confirmation; inhibition, % at 18.8 µM; AID 651580; 1,800 tested, 56% active; shares compounds with HIF-2a inh; 786-0 RCC cells, HIF-2a luciferase reporter luminescence, overnight;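 active = mean inhibition across four replicates of at least 40 percent at the single tested concentration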
HIF-1a counter: counter-screen for HIF-2a inhibitors: HIF-1a inhibition in MiaPaCa-2 cells; shares compounds with HIF-2a inh; MiaPaCa-2 HIF-1a luciferase reporter, desferoxamine, overnight; inhibition, % at 18.8 µM; 1,800 tested, 72% active;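 active = mean inhibition of the reporter signal across four replicates at the single tested dose of 50% or more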
* = called active by the depositor; ? = inconclusive; . = no result shown. A selection: hits, their analogues and other compounds. The true share with any hit is near 4.3%.

SMILES	MITF TRPM1 inh	HIF-2a inh	CHOP inhibitor	Peg3 prom inh	KKLEB cytotox	CF NFkB inh	others
NC1CCN(c2c(F)cc3c(=O)c(C(=O)O)cn(C4CC4)c3c2Cl)C1 (stereo not given)	-7	15	-2	13	0	6
CCCS(=O)(=O)NC(=O)C1(C)CCN(C(=O)COc2ccccc2)C1 (stereo not given)	.	6	.	2	22	-40
Nc1ccc2oc(-c3ccccc3Cl)nc2c1	27	14	39	-141	6	-22
NC(N)=NN=C1c2ccccc2-c2ccccc21	15	12	.	-1	8	-16
O=[N+]([O-])c1cnc(Sc2ccncn2)s1	83*	95*	107*	110*	-14	75*	Mdm2-MdmX confirm=102*
C=CCn1c(C)cc(C(=O)CSc2nnc3n(CCC)c(=O)c4ccccc4n23)c1C	4	-31	.	-19	14	6
COc1ccc(C(C)=O)cc1CSc1nnc(-c2ccncc2)n1C	-1	12	6	18	-4	-3
CCCCN(C(=O)CC1CCCC1)c1c(N)n(Cc2ccccc2)c(=O)[nH]c1=O	.	18	.	16	-14	27
CCc1nn2c(=O)cc(COC(=O)c3cc(Cl)c(OC)c(OC)c3)nc2s1	-13	12	.	15	-12	18
COc1cccc(/C=C2\SC(=S)N(CCCC(=O)Nc3cc(C)on3)C2=O)c1	-9	34	.	27	-3	7
CCOC(=O)C(C)(C)N(Cc1ccccc1C)S(=O)(=O)c1ccc(Cl)c([N+](=O)[O-])c1	8	40*	26	100*	-1	2	HIF-2a conf=21;HIF-1a counter=42
CCN(c1ccccc1)S(=O)(=O)c1ccc(NC(=O)c2nc(S(C)(=O)=O)ncc2Cl)cc1	100*	92*	.	108*	-101*	102*	Mdm2-MdmX confirm=102*
NC(=O)[C@@H]1CCCN1C(=O)c1ccc2nc(Cc3cccc(Cl)c3)oc2c1	3	6	.	17	-8	8
CC(NCC(O)COc1ccc(Br)cc1)c1ccccc1 (stereo not given)	-13	7	.	-16	-6	-3
CCCCCN=C(N)N/N=C/c1c[nH]c2ccc(OC)cc12	97*	98*	.	95*	-24	25	HIF-2a conf=35;HIF-1a counter=100*
C[C@@]12C(=O)OC(=O)[C@]1(C)C1CCC2O1	80*	79*	.	84*	-2	84*	Mdm2-MdmX confirm=100*
CN1CCc2c(sc(NC(=O)c3ccc([N+](=O)[O-])o3)c2C(N)=O)C1	86*	55*	.	107*	-23	82*	Mdm2-MdmX confirm=101*;HIF-2a conf=55*;HIF-1a counter=104*
CN(Cc1cccs1)C(=O)c1cccc(S(=O)(=O)N2CCCCCC2)c1	3	-3	.	9	0	40
NC(=O)C(C(=O)/C=C/c1ccc(Cl)cc1)=C1SCCS1	39	-2	-107	61*	4	34	Mdm2-MdmX confirm=102*
CC(=O)Nc1ccc(OS(=O)(=O)c2ccccc2C)cc1	-10	-34	-10	-20	3	-6
COc1ccc(-c2ccc(C(=O)NCc3ccc(N(C)C)cc3)c3occc23)c(C)c1	.	-162	.	-109	-6	1
COc1cccc(C2/C(=C(\O)c3ccc4c(c3)OCCO4)C(=O)C(=O)N2Cc2cccnc2)c1 (stereo not given)	-6	-12	.	-30	-5	1
CCOC(=O)c1sc(NC(=O)c2cc(-c3ccccc3)nc3ccccc23)c(C#N)c1C	23	3	62	29	-28	38	Mdm2-MdmX confirm=98*
NCCN1C(=O)S/C(=C\c2ccc3c(c2)OCO3)C1=O	?	86*	.	-8	11	-14	HIF-2a conf=95*;HIF-1a counter=67*
O=C(O)CCCCCNc1nc(=S)[nH]c2ccccc12	-7	4	0	-3	9	-4
SMILES	MITF TRPM1 inh	HIF-2a inh	CHOP inhibitor	Peg3 prom inh	KKLEB cytotox	CF NFkB inh	others
Nc1ccc(-c2cc3ccccc3c(=O)o2)cc1	74*	82*	.	-45	12	-47	HIF-2a conf=91*;HIF-1a counter=54*
CC#CC[N+](C)(C)CCCCCCCC	-1	10	-3	10	-2	16
O=CNc1cc(-c2ccccc2)cn2c(-c3ccc(F)c(Cl)c3)cnc12	.	-13	.	10	-16	0
O=S(=O)(/C=C/C=C/S(=O)(=O)c1ccccc1)c1ccccc1	111*	95*	.	100*	-42	92*	HIF-2a conf=96*;HIF-1a counter=105*
CSc1ccc(C(=O)NC2CCSc3ccccc32)cc1 (stereo not given)	-31	-68	.	-49	-4	14
Cc1nn(C(=O)c2c([N+](=O)[O-])cnn2C)c(C)c1Cl	5	5	4	-6	8	-4
CCc1ccc2[nH]c(=O)c(C(c3nnnn3Cc3ccccc3)N3CCOCC3)cc2c1 (stereo not given)	6	10	0	-2	8	-3
COc1ccc(C=C2C=C(C(C)(C)C)C(=O)C(C(C)(C)C)=C2)cc1OC	-2	82*	.	105*	-12	43	HIF-2a conf=65*;HIF-1a counter=103*
N=c1n(CC(=O)c2ccc(Br)cc2)c2ccccc2n1Cc1ccccc1	90*	-9	.	99*	-24	-9	Mdm2-MdmX confirm=102*
CC(=O)OCC1OC(n2cc(F)c(=O)[nH]c2=O)C(OC(C)=O)C1OC(C)=O (stereo not given)	-9	5	.	-13	6	-1
CC(=O)Nc1cccc(-c2cnc(N)c(C(=O)c3cccnc3)n2)c1	44	41*	.	71*	-8	75*	Mdm2-MdmX confirm=102*
CNC(=S)NNC(=O)c1noc(C)c1C(=O)N1CCN(C(c2ccccc2)c2ccccc2)CC1	4	9	9	9	8	3
COc1ccc(-c2noc(CCCC(=O)O)n2)cc1	66*	84*	84*	9	4	-1	HIF-2a conf=94*;HIF-1a counter=80*
O=C1C(=C(c2ccccc2)N2CCOCC2)Cc2ccccc21	.	91*	.	108*	-7	91*	HIF-2a conf=98*;HIF-1a counter=105*
